Reference: the supplement of paper PMC6555819

What was measured:
Assay in all cases: PBM binding z-score (relative to random genomic background probes); higher = stronger binding; sequences stand for … in GC…GCGATTGACAGCGTAGAATGAAGG
[1] = system: PPARg:RXRa DBDmut IVT, anti-RXR (DBD mutation: RXRa K156A/R161A, NR concentration 270 nM, RXRa partner concentration 90 nM)
Outline: (§1)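 Binding buffer was PBS pH 7.4 with 2% milk, 0.02% Triton X-100, 1 mM DTT, 0.2 mg/mL BSA and 0.4 mg/ml salmon testes DNA. In it, ligand-free nuclear receptor dimers were incubated 1 h on custom Agilent 4×180K protein-binding microarrays carrying double-stranded probes. Antibodies against each partner (one per run) detected binding, and z-scores were calculated against random background probes after regression normalization of scanned fluorescence.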

[2] = system: PPARg:RXRa IVT, anti-PPARg (NR concentration 270 nM, RXRa partner concentration 90 nM)
Outline: as §1

[3] = system: PPARg DBDmut:RXRa IVT, anti-PPARg (DBD mutation: PPARg1 K132A/R137A, NR concentration 270 nM, RXRa partner concentration 90 nM)
Outline: as §1

[4] = system: PPARg DBDmut IVT, anti-PPARg (DBD mutation: PPARg1 K132A/R137A, NR concentration 270 nM)
Outline: as §1

[5] = system: PPARg homodimer (NR concentration 180 nM)
Outline: as §1

[6] = system: PXR:RXRa (NR concentration 270 nM, RXRa partner concentration 90 nM)
Outline: as §1

[7] = system: PXR homodimer (NR concentration 270 nM)
Outline: as §1

[8] = system: RARa:RXR (NR concentration 270 nM, RXRa partner concentration 90 nM)
Outline: as §1

[9] = system: RARa homodimer (NR concentration 270 nM)
Outline: as §1

[10] = system: RARb:RXRa (NR concentration 270 nM, RXRa partner concentration 90 nM)
Outline: as §1

[11] = system: RARb homodimer (NR concentration 270 nM)
Outline: as §1

[12] = system: RARg:RXRa (NR concentration 270 nM, RXRa partner concentration 90 nM)
Outline: as §1

[13] = system: RARg homodimer (NR concentration 270 nM)
Outline: as §1

[14] = system: RXRa DBDmut IVT, anti-RXR (DBD mutation: RXRa K156A/R161A, NR concentration 90 nM)
Outline: as §1

[15] = system: RXRa homodimer (NR concentration 180 nM)
Outline: as §1

[16] = system: THRa:RXRa (NR concentration 90 nM, RXRa partner concentration 90 nM)
Outline: as §1

[17] = system: THRa homodimer (NR concentration 90 nM)
Outline: as §1

[18] = system: VDR homodimer (NR concentration 270 nM)
Outline: as §1

Sequence | PBM binding z-score [1] | PBM binding z-score [2] | PBM binding z-score [3] | PBM binding z-score [4] | PBM binding z-score [5] | PBM binding z-score [6] | PBM binding z-score [7] | PBM binding z-score [8] | PBM binding z-score [9] | PBM binding z-score [10] | PBM binding z-score [11] | PBM binding z-score [12] | PBM binding z-score [13] | PBM binding z-score [14] | PBM binding z-score [15] | PBM binding z-score [16] | PBM binding z-score [17] | PBM binding z-score [18]
AGAACGAGTGCACGCTGAGTTGATAGCAGAGTAG | -0.434 | 0.0753 | 0.194 | -0.145 | -0.176 | 0.739 | 0.603 | -0.0592 | -0.662 | 0.298 | -0.576 | 0.354 | 0.356 | 3.07 | 0.384 | -0.0909 | -0.746 | 2.64
TTACCAAGGTGAAAGGTCGTTCATGCACGCCTTG | 2.97 | 5.04 | 0.222 | 0.115 | 1.16 | 3.93 | 0.838 | 5.63 | 0.139 | 3.06 | 2.8 | 4.33 | 2.27 | 0.778 | 5.93 | 3.24 | 0.876 | 1.96
ACTAGCAGGCGAAGGGTCACTCAAGATTAGTCCG | -0.0679 | 2.22 | -0.671 | -0.597 | 1.88 | 2.32 | -0.24 | 3.29 | -0.0684 | 3.31 | 3.34 | 3.45 | 3.42 | 0.405 | 3.49 | 2.32 | -0.224 | 0.989
ATATGTAGATTACATCCGGGTCATTCAGGCTATG | 1.44 | 2.32 | 1.43 | 1.61 | 1.18 | 2.53 | 1.22 | 2.88 | 0.587 | 1.38 | 2.23 | 1.66 | 1.21 | 1.02 | 2.2 | 3.14 | 2.27 | 2.43
CCTCGGAGGAAAGAAGGTCAGAGCTGTCCGCTTT | 0.673 | 0.86 | -2.12 | -1.68 | 1.32 | 1.16 | -0.583 | 1.95 | 0.0336 | 2.27 | 2.71 | 1.88 | 1.67 | 0.0436 | 1.44 | 1.93 | -0.547 | 0.00914
CGGCCAAGGTCAAGGTCAGTGAAAGAGACTCGAA | 3.44 | 4.67 | 0.246 | -0.532 | 3.93 | 5.02 | 0.799 | 5.17 | 1.18 | 5.71 | 5.16 | 6.85 | 7.69 | 3.48 | 6.81 | 4.33 | 2.89 | 2.95
AATACAGGGTCATCGTAGGCCAGGGTACGCACAG | 2.56 | 4.25 | 1.78 | 1.18 | 4.25 | 4.84 | 0.528 | 5.17 | 1.22 | 4.32 | 3.72 | 5.54 | 5.21 | 3.32 | 6.38 | 4.57 | 1.69 | 3.9
GGAACGAGGGCAAGTTGTTAGCAGAGTTTGATGG | 3.77 | 2.94 | -0.421 | -0.269 | 0.194 | 0.979 | 0.561 | 0.459 | -0.28 | 2.78 | 1.42 | 1.49 | 1.82 | 2.39 | 0.957 | 1.46 | 0.187 | 1.65
GTACCAAGGTGAATAGGTCGTTAATGAGTAGGCG | 1.75 | 2.66 | 0.399 | 0.346 | 1.46 | 0.664 | 0.393 | 1.44 | 0.00305 | 1.91 | 1.88 | 2.4 | 1.37 | -0.112 | 1.7 | 1.7 | 0.636 | 0.459
ATATGTAGGTTAGCTGGGCTCATTCAGACTAGGC | 6.55 | 5.57 | 1.42 | 1.63 | 0.611 | -0.0149 | -0.367 | 0.11 | 0.493 | 0.456 | 0.13 | 0.263 | 0.55 | -0.108 | 0.38 | 0.702 | -0.522 | -0.144
AGAACGAGGGCACGCTGAGTTGCTAGCAGAGTAG | 4.16 | 3.97 | -0.0983 | -0.499 | -0.0627 | 0.539 | -0.605 | 0.617 | -0.905 | 2.43 | 0.875 | 1.48 | 1.95 | 1.69 | 1.1 | 1.51 | -0.328 | 1.42
ATCTCTGGGTAAGACTCAGTTCAGTGAAGAACGC | 1.16 | 1.22 | 0.795 | 0.645 | 0.772 | 1.16 | 1.54 | 0.0495 | 0.661 | 0.293 | 0.372 | 0.252 | 0.292 | 0.0786 | -0.0436 | 0.589 | 0.517 | 1.27
GGAACGAGGGCAAAGTTGAAAGCATCTGTCGACG | 4.35 | 5.08 | -0.45 | -0.356 | 0.811 | 2.03 | 0.337 | 2.95 | -0.362 | 2.7 | 1.51 | 2.59 | 1.86 | 2.79 | 2.88 | 1.59 | -0.341 | 0.999
CCGACTGGGCCAAAAAGGTCATTGATGCCGATAA | 1.65 | 2.62 | -1.21 | -1.08 | 2.17 | 4.5 | 1.95 | 4.92 | 0.897 | 3.9 | 4.22 | 4.39 | 3.5 | 0.66 | 4.52 | 3.14 | 0.199 | 2.14
